Compounds with a hit are over-represented: about 31% of the library has one in this group of screens.
CYP2C9 inh: blockers of cytochrome P450 2C9 activity – biochemical, luminescence, ADME assay, primary screen. inhibition, % at 5 µM. AID 777, 2007. actives 20% (n = 96,000). CYP2C9 Supersomes, luciferin-H conversion;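 active means blocking of liver enzyme CYP2C9 beyond about 50% at 5 µM, limit read from the data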
Target sequence (P11712 whole entry, looked up): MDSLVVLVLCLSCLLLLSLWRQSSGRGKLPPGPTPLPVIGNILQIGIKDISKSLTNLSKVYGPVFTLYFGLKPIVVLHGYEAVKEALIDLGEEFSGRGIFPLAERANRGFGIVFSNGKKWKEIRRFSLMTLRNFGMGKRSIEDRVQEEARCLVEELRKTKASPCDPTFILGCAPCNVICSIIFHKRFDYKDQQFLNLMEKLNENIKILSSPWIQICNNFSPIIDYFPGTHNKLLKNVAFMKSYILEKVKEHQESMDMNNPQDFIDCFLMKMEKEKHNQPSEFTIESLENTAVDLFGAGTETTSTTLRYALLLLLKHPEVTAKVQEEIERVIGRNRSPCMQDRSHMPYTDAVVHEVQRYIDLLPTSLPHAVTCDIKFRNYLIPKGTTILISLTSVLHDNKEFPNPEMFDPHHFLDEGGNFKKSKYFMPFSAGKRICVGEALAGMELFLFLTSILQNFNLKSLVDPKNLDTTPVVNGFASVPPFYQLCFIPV
CYP2C19 act: human CYP2C19 activators, primary screen, biochemical, luminescence. Cytochrome P450 2C19 (Homo sapiens), P33261. recombinant CYP2C19, luciferin-H EGE luminescence; stronger effect = higher value; 0 = fully inhibited enzyme, 1 = untreated enzyme. activation factor at 5 µM. 96,000 tested, under 10 active. AID 1025, 2008;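 active means activation factor of at least 2 at 5 µM in the primary screen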;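 further: 0 = wells with 2.5 mM tranylcypromine and 1 = vehicle-only wells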
PLAP activator: PLAP enzyme activators, biochemical, luminescence, HTS. Alkaline phosphatase, placental type (Homo sapiens), P05187. purified PLAP enzyme, luminescent substrate read-out; stronger effect = higher value. activation fold at 20 µM. actives 1.2% (n = 96,000). AID 696, 2007; in the data active means activation fold above about 2
CYP2C9 activ: human CYP2C9 activators, primary screen, biochemical, luminescence. Cytochrome P450 2C9 (Homo sapiens), P11712. actives 1.4% (n = 96,000). AID 1024, 2008. recombinant CYP2C9, luciferin-H conversion; stronger effect = higher value; factor 1 = untreated enzyme, 0 = blocked. activation factor at 5 µM;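 active means activation factor of 2 or more for CYP2C9 at a 5 µM dose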;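 further: 0 = sulfaphenazole-blocked wells and 1 = vehicle-only wells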
CYP2C19 inhib: blockers of cytochrome P450 2C19 activity – biochemical, luminescence, ADME assay, primary screen | P33261 | CYP2C19 Supersomes, luciferin-H EGE luminescence, 30 min | inhibition, % at 5 µM | actives 21% (n = 96,000);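 active means CYP2C19 inhibition above a set limit at 5 µM in the primary screen, cut at about 50% in these data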;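 further: plate controls were negative control wells for no effect and 2.5 mM tranylcypromine positive control for full effect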
An asterisk follows results filed as active.

SMILES	CYP2C9 inh	CYP2C19 act	PLAP activator	CYP2C9 activ	CYP2C19 inhib
CCOC(=O)C1CCCCN1Cc1cccc(F)c1 (stereo not drawn)	29	0.1	1.3	0.7	89*
COc1ccccc1C1/C(=C(/O)c2ccccc2)C(=O)C(=O)N1CC(C)O (stereo not drawn)	5	1	1.1	1	-4
CN(C)C(=O)Cn1c(SCC(=O)N2CCCc3ccccc32)nc2ccccc21	0	1	1	1	3
O=C(c1ccco1)N1CCN(Cc2nc3ccccc3c(=O)n2-c2ccc(F)cc2)CC1	70*	0.6	1.4	0.3	36
O=C(Nc1ncnc2c1CCC2)C12CC3CC(CC(C3)C1)C2	11	0.9	1.1	0.9	6
CCOC(=O)Cc1cnc(NC(=O)NC(C(=O)OCC)(c2ccccc2)C(F)(F)F)s1 (stereo not drawn)	33	0.5	1	0.7	53*
C/C(CC(=O)Nc1ccc(N(C)C)cc1)=N\NC(=O)c1ccccn1	-4	1	2*	1	-4
CCCc1c(C)[nH]c2ccccc2c1=O	-224	1.1	0.8	3.2*	-6
CCCn1c(/N=C/c2c[nH]c3ccccc23)nc2ccccc21	15	1	1	0.8	4
O=C(NCc1ccccc1C(F)(F)F)C12CN(Cc3ccccc3)CC1C(c1ccc([N+](=O)[O-])cc1)=NO2 (stereo not drawn)	37	0.6	1.3	0.6	44
CCCCCn1c(NC(=O)c2ccco2)c(S(=O)(=O)c2ccc(C)cc2)c2nc3ccccc3nc21	22	0.9	1.1	0.8	6
CC1(C)NC(=O)N(CCOCCOc2ccc3ccccc3c2Br)C1=O	-4	0.1	1.7	1	88*
O=C1CC(c2ccc(Cl)cc2)CC(O)=C1C=NCc1ccc(Cl)c(Cl)c1 (stereo not drawn)	40	0.8	0.9	0.6	20
OCCN1CCN(CC(O)COc2ccc3ccccc3c2)CC1 (stereo not drawn)	-28	1.1	1.2	1.3	-13
O=C1CC(c2ccc3c(c2)OCO3)c2cc3c(cc2N1)OCO3 (stereo not drawn)	60*	0.4	1	0.4	64*
CSc1ccc(S(=O)(=O)N2CCN(Cc3ccc4c(c3)OCO4)CC2)cc1	42	0.7	1	0.6	26
CN(c1cccc(NC(=O)c2ccc(Cl)c(S(=O)(=O)Nc3ccccc3)c2)c1)S(C)(=O)=O	97*	0.2	1.6	0	85*
CC(C(=O)O)N1C(=O)c2ccccc2C1=O (stereo not drawn)	0	1	1	1	-3
Cc1cc(C)n(-c2nnc(C)n2/N=C/c2ccccc2O)n1	9	0.8	1	0.9	16
CC(C)Oc1ccc(C2CNC(=O)C2)cc1 (stereo not drawn)	2	1.1	0.9	1	-11
COc1cc(NC(=O)CCN2CCN(Cc3ccccc3)CC2)cc(OC)c1	2	1	1.3	1	4
Cn1c(=O)c2c(SCC(=O)NCc3ccco3)nc(CC(C)(C)C)nc2n(C)c1=O	52*	0.4	1.4	0.5	59*
COc1ccc(OCC(=O)Nc2ccc(NC(=O)c3ccco3)cc2)cc1	38	0.6	1.2	0.6	38
Cc1ccc(OCc2nc(C#N)c(NCc3ccco3)o2)cc1	100*	0.1	1	0	90*
CC(C)(C)NC(=O)c1ccc2c(c1)N(CC(=O)N1CCN(c3ccc(F)cc3)CC1)C(=O)C(C)(C)O2	60*	0.2	1.4	0.4	79*
Cc1ccc(S(=O)(=O)C2CCOC2=O)cc1 (stereo not drawn)	9	1	1.1	0.9	-2
CCCCOC1(c2ccccc2)NC(=S)NN=C1c1ccccc1 (stereo not drawn)	95*	0.2	0.9	0.1	79*
CSc1nc(-c2ccco2)nn1S(=O)(=O)c1ccccc1	-115	0.2	1	2.1*	83*
CCC(C)[C@H](NC(=O)Nc1cccc(OC)c1)C(=O)OC (stereo partly drawn)	11	0.5	1.1	0.9	55*

Assay outcomes: PubChem BioAssay, Sanford-Burnham Center for Chemical Genomics
